# Shiga toxin inh = blocks Shiga toxin action in Vero cells | Vero cells, Shiga toxin protein synthesis inhibition reporter | inhibition, % at 38.7 µM | 290,000 tested, 9.2% active; in the data active = inhibition mostly above about 28%, no sharp cut-off; inactive = mostly below about 43%; note: 0% is about no effect
# Pf growth 48h = P. falciparum growth inhibition at 48 hours (one generation); P. falciparum luciferase growth in erythrocytes, 48 h; Potency, µM (doses to about 28.7 µM), for the others: at the top dose activity change, negative = inhibition, usual class: inhibitors; 310,000 tested, 5.9% active; AID 504832; note: potency is the fitted concentration of half-maximal effect; % is set by controls: 0 for no effect and ±100 for the full control effect
#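 Luciferase-expressing P. falciparum in infected erythrocytes (2% hematocrit, 0.1% parasitemia final) in RPMI 1640/0.5% Albumax were exposed to compound for 48 hours at 37 C, 5% CO2; growth read as luminescence.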
# CHX counter = counter-screen hit for Shiga toxin inhibitors, cycloheximide; cell reporter, cycloheximide protein synthesis inhibition counterscreen; 300,000 tested, 12% active; max response, %; in the data active = max response mostly above about 13%, no sharp cut-off; inactive = mostly below about 14%; note: read at 38.3 µM for the half of the compounds with a filed dose; 0% is about no effect
# Pf growth 96h = P. falciparum growth inhibition at 96 hours | P. falciparum luciferase reporter growth, 96 h | Potency, µM (titrated, usually from 28.7 µM), for inactives: at the top dose activity change, negative = inhibition, most hits filed as inhibitors | 320,000 tested, 6.9% active | AID 504834; note: potency is the fitted concentration of half-maximal effect; % is set by controls: 0 for no effect and ±100 for the full control effect
#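 Cell-based qHTS: luciferase-tagged P. falciparum in erythrocytes (2% hematocrit, 0.05% parasitemia final) incubated with compounds for 96 hours, 37 C, 5% CO2; luciferase detection reagent then added and luminescence measured.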
# NS1 function inh = blocks influenza NS1 protein function; Potency, µM (top dose mostly 46.1 µM), for inactives: at the highest dose activity, positive = more growth; 270,000 tested, 0.4% active; AID 2326; calls by dose curve; note: potency is the fitted concentration of half-maximal effect; actives are rising curves; nearly all actives have a fitted effect of over 50% in size
#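 OD600 was taken as the measure of yeast growth restored by compound in an NS1-expressing S. cerevisiae strain. Cells had been washed out of glucose medium and diluted 1:100 into galactose -URA medium, pH 6.0.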
# SARS PLP yeast = inhibitors of SARS-CoV papain-like protease in yeast; Potency, µM (top dose mostly 32.9 µM), inactives show top-dose activity, positive = growth rescue, most hits filed as activators; AID 485353; 330,000 tested, 0.19% active; S. cerevisiae expressing SARS-CoV PLpro, growth rescue; calls by dose curve; note: potency is the fitted concentration of half-maximal effect; 0% is about no effect; nearly all actives have a fitted effect of over 55% in size
# Starred values were filed as active, the others as inactive; i = inactive; ? = inconclusive; · = no result given; [ ] = remark or other dose. Most compounds without a hit are left out; they make up all but 21% or so of the library. Unless noted, calls come from the whole dose curve; as a rule, active = well fitted inhibition curve with a large enough effect; inconclusive = small, poorly fitted or top-dose-only effect, or another doubt; inactive = no such curve, though single readings can be large or run the other way.
SMILES,Shiga toxin inh,Pf growth 48h,CHX counter,Pf growth 96h,NS1 function inh,SARS PLP yeast
Cc1onc(-c2ccccc2Cl)c1C(=O)NNC(=O)c1ccccc1F,22,22%,13,-28%,-12%,1%
COc1cc(OC)cc(N2C(=O)CC(N3CCC(C(=O)N4CCCCC4)CC3)C2=O)c1 (stereo not given),13,0%,1,15µM*,-118%,-18%
CCOC(=O)c1cc2oc(C(c3nnnn3C3CCCCC3)N3CCOCC3)cc2[nH]1 (stereo not given),0,9.3µM*,-1,9.3µM*,-36%,-22%
COCc1cc(C)nc(SCC(=O)Nc2ccccc2C)c1C#N,-4,-11%,2,?,-7%,1%
Cc1cc(NC(=O)CSc2ccccc2)no1,43,11%,-1,·,?,-4%
CN(C(=O)CSc1nnnn1-c1ccccc1)C1CCS(=O)(=O)C1 (stereo not given),-15,-22%,10,6%,·,0%
CC(=O)c1ccccc1C(=O)N1CCCC(N2CCN(Cc3ccc4c(c3)OCO4)CC2)C1 (stereo not given),15,?,-2,44%,10%,4%
COCc1cc(=O)n2[nH]cc(-c3ccccc3)c2n1,·,30%,19*,-18%,-3%,5%
O=C(NCCc1ccccc1)Nc1cccc(Cl)c1,40,-4%,49*,2.9µM*,-29%,-38%
O=C(CCc1nc2ccccc2s1)OCC(=O)c1ccccc1,31,44%,12*,55%,-1%,2%
CC(OC(=O)c1c2c(nc3ccccc13)/C(=C\c1ccc3c(c1)OCO3)CCC2)C(=O)Nc1ccc(S(N)(=O)=O)cc1 (stereo not given),49*,?,42*,?,11µM*,20%
CC(C)(C)c1ccc(-c2conc2N)cc1,111*,252%,48*,·,-99%,-31%
COC(=O)CCC(C)N1CCC(Oc2ccc(C(=O)N3CCCC3)cc2)CC1 (stereo not given),-14,-8%,-2,?,-3%,-1%
O=C(C1CCC(CNc2nc(=S)[nH]c3ccccc23)CC1)N1CCN(c2ccc(F)cc2)CC1 (stereo not given),-14,?,12,-21%,·,0%
Cc1ccc(S(=O)(=O)CCC(=O)OC(C)c2nnc(-c3cccs3)o2)cc1 (stereo not given),·,·,·,·,·,0%
COc1cc(OC)c2ccc(=O)oc2c1C(CC(=O)N1CCN(c2ccccc2)CC1)c1ccc2c(c1)OCO2 (stereo not given),-4,12µM*,9,13µM*,8%,-3%
Cc1ccc(NC(=S)NC(=O)/C=C/c2ccco2)c(O)c1,68,247%,60*,45%[1.15 µM],-6%,-2%
NC(=O)Nc1ccc(C(=O)OCC(=O)Nc2ccc(Cl)cc2C(=O)c2ccccc2)cc1,-7,-9%,-2,-19%,20%,4%
COc1ccc(CNC(=O)CN2CCN(S(=O)(=O)c3cc(Br)ccc3Br)CC2)cc1OC,·,10µM*,·,?,·,-5%
Nc1cc(=O)[nH]c(SCCSc2ccc(F)cc2)n1,23,13%,-5,16%,24%,-1%
COc1ccc(-c2nnc(SCC(=O)c3cccs3)o2)cc1,95*,145%,29*,19%,-19%,-10%
CC(C)=CC1C(C(=O)Nc2ccc(S(=O)(=O)N3CCOCC3)cc2)C1(C)C (stereo not given),·,?,·,?,·,-8%
COc1ccccc1NCCC(=O)OCC(=O)Nc1cc([N+](=O)[O-])ccc1F,·,·,·,·,·,-10%
COc1ccc(S(=O)(=O)N2CCCC(C(=O)NC3CC3)C2)cc1Cl (stereo not given),-6,?,-3,?,-4%,0%
COc1ccc(NC(=O)/C(=C/c2ccc(OC(C)=O)c(OC)c2)NC(C)=O)cc1,-4,-13%,0,-21%,-2%,1%
SMILES,Shiga toxin inh,Pf growth 48h,CHX counter,Pf growth 96h,NS1 function inh,SARS PLP yeast
O=C(Nc1ccc2nc(-c3ccccn3)c(-c3ccccn3)nc2c1)N1CCOCC1,-6,-21%,-2,?,0%,12%
O=C1OC(/C(=C\Nc2cc(Cl)ccc2O)[N+](=O)[O-])c2ccccc21 (stereo not given),15,10µM*,5,?,·,-21%
COc1cccc(C(=O)Nc2cccc(NC(=O)c3cccs3)c2)c1,19,9%,11*,?,-20%,-5%
O=[N+]([O-])c1ccccc1CNCCc1ccc(F)cc1,68*,·,40*,61%,1%,-1%
Cc1cc(NC(=O)c2ccc(NC(=O)C3CC3)cc2)no1,61*,15%,30*,-7%,-1%,-1%
O=C(O)CC(NC(=O)c1ccncc1)c1ccccc1 (stereo not given),-9,2%,5,9%,·,1%
Cc1ccc(S(=O)(=O)N/N=C/c2ccc(O)cc2O)cc1[N+](=O)[O-],58*,19%,18*,7%,9%,1%
CCCCCC(=O)N[C@@H](c1ccccc1)[C@@H](O)C(=O)O[C@H]1C[C@@]2(O)[C@@H](OC(=O)c3ccccc3)C3[C@](C)(C(=O)[C@H](OC(C)=O)C(=C1C)C2(C)C)[C@@H](O)C[C@H]1OC[C@@]31OC(C)=O (stereo not given in full),3,?,-1,?,-17%,0%
CCCC(=O)Nc1sc2c(c1C#N)CC(C)(C)NC2(C)C,-9,11%,-3,2.1µM*,-4%,11%
COc1cc2c(cc1OC)CN(C(=O)CSc1nc(C)cc(C)c1C#N)CC2,-3,?,-2,6.6µM*,9%,11%
CC(C)(C)c1ccc(/C=N/Nc2nncn2N)cc1,13,30%,17*,91%,-91%,-10%
CCSc1ccc2c(c1)N(CCCN1CCN(C)CC1)c1ccccc1S2,·,9.3µM*,·,?,·,·
O=C(CN(c1ccccc1)S(=O)(=O)c1ccccc1[N+](=O)[O-])Nc1ccccc1C(=O)N1CCOCC1,-15,-19%,7,36%,-10%,1%
CCCn1nc2ccccc2c1P(=N)(N1CCOCC1)N1CCOCC1,16,12%,12,12µM*,0%,20%
COCCCNC(=S)Nc1ccc(C)cc1[N+](=O)[O-],55*,-3%[5.75 µM],20*,9%,·,-1%
CC(C)=NNc1nc(-c2ccc(N3C(=O)CCC3=O)cc2)cs1,14,0%,20*,-1%,16%,-2%
CCc1cccc(NC(=O)c2cnn(-c3ccccc3)c2C)c1,137*,94%,45*,90%,-73%,-13%
CCC(=O)Nc1ccc(OCc2nc3ccccc3s2)cc1,117*,i,44*,11%,·,-1%
NC(=O)c1ccccc1NC(=O)CCCN1C(=O)CCC1=O,-9,29%,-1,·,6%,-3%

# High-throughput results deposited in PubChem BioAssay by National Center for Advancing Translational Sciences (NCATS).
